This note sets out measurements from publication PMC4666376, “Characterisation of aptamer–target interactions by branched selection and high-throughput sequencing of SELEX pools”.

Chain of PAI-1 wild type, active (P05121 24-402): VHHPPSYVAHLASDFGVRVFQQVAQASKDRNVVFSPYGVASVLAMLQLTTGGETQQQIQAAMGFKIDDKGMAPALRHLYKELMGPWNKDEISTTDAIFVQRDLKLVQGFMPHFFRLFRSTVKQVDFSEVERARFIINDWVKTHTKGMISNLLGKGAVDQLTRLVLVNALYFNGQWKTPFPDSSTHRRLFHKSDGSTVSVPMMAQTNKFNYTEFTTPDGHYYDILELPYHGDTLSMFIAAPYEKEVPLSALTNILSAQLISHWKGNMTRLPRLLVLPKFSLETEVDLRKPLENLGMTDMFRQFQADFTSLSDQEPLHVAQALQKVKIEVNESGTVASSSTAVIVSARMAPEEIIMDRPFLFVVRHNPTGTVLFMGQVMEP

The assay concerns the target PAI-1 wild type, active (human, UniProt P05121 24-402). Put plainly: branched SELEX with high-throughput sequencing; PAI-1 immobilised on polyclonal anti-PAI-1 antibody; HBS (10 mM HEPES pH 7.4, 140 mM NaCl), 2 mM MgCl2, 2 mM CaCl2, 0.1% BSA; RNA pool 100 nM; PAI-1 captured on antibody-coated wells; 45 min; binding temperature not stated (PAI-1 capture at room temperature); high values mean tight binding.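 Note: Pool frequency after one selection round with this target divided by frequency before selection.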 The following applies: protein: recombinant; tags: N-terminal His6; structured_RNA; 2'-F pyrimidines.
In the case of “GGGGCCACCAACGACAUUCUAGUCUGGUAGCAAUACCUAAGUUCGUCUAGAAAGUUGAUAUAAAUAGUGCCCAUGGAUC”, the binding signal was 0.89 enrichment factor.

Consider “GGGGCCACCAACGACAUUACACUGUAGAGAAUACCCAAUUCUCGACUAGAUGCGUUGAUAUAAAUAGUGCCCAUGGAUC”, for which the binding signal came out at 0.74 enrichment factor.

On to “GGGGCCACCAACGACAUUGAUCACUAAGGUUAGACCGGAGUGCCGUAGAAUGCGUUGAUAUAAAUAGUGCCCAUGGAUC”, for which the binding signal is 0.88 enrichment factor.

For the sequence “GGGGCCACCAACGACAUUGCGCGAAGCGCUUACGCGUGUUGAUCGAAUGUUGUUGAUAUAAAUAGUGCCCAUGGAUC”, the binding signal turned out to be 1.4 enrichment factor.

As for “GGGGCCACCAACGACAUUCAGGCCGUAGGAUGUUAUAUCCGAUCCUGAUCUUCGUUGAUAUAAAUAGUGCCCAUGGAUC”, the binding signal worked out at 1.4 enrichment factor.

With “GGGGCCACCAACGACAUUACAUACCGUAGGGCAGAUCGCCUGACUAGUAAUACGUUGAUAUAAAUAGUGCCCAUGGAUC”, the binding signal turned out to be 0.24 enrichment factor.

Turning to “GGGGCCACCAACGACAUUGCGCUACGAUCAAAACACGUAGUAGUGCAACGAAUGUUGAUAUAAAUAGUGCCCAUGGAUC”, the binding signal was 0.29 enrichment factor.

Take “GGGGCCACCAACGACAUUUCAUAACGUAGACUGUCUGAGUCGAUCAGAGUGUUGUUGAUAUAAAUAGUGCCCAUGGAUC”: the binding signal worked out at 1.68 enrichment factor.

For “GGGGCCACCAACGACAUUGACCAUGUAGGACUUAAAGUCUGACCACAAUGUGUGUUGAUAUAAAUAGUGCCCAUGGAUC”, the binding signal amounted to 0.6 enrichment factor.

In the case of “GGGGCCACCAACGACAUUGACUAGACAUGAUGUUGCAUGUCACCAUGUAAAAUGUUGAUAUAAAUAGUGCCCAUGGAUC”, the binding signal worked out at 0.92 enrichment factor.

For the sequence “GGGGCCACCAACGACAUUCUACGUCGUAGUCGCUUAGCGAUGACCGUUAGAUGUUGAUAUAAAUAGUGCCCAUGGAUC”, the binding signal came to 0.74 enrichment factor.

Regarding “GGGGCCACCAACGACAUUGUGCCAUGUAGAUCUUUAGGAGAUCGACCAGCAGUGUUGAUAUAAAUAGUGCCCAUGGAUC”, the binding signal is 0.57 enrichment factor.

As to “GGGGCCACCAACGACAUUGUUGAGCGCUGAGUUUCUGCGUUAGUUCUGUCAAUGUUGAUAUAAAUAGUGCCCAUGGAUC”, the binding signal is 3.37 enrichment factor.

“GGGGCCACCAACGACAUUAAGUUUCGUCCGGAUCGUGCAAUCCGGUCUAUGUGGUUGAUAUAAAUAGUGCCCAUGGAUC”: the binding signal is 4.02 enrichment factor.

In the case of “GGGGCCACCAACGACAUUCCGUCCGUGUUCAGUUAACACGCAUGUGUUUUGUGGUUGAUAUAAAUAGUGCCCAUGGAUC”, the binding signal turned out to be 1.36 enrichment factor.

Take “GGGGCCACCAACGACAUUGAGCUACGGCUAAGCCGCUAUAGUCUUCAGGAAUCGUUGAUAUAAAUAGUGCCCAUGGAUC”: the binding signal amounted to 0.33 enrichment factor.

Turning to “GGGGCCACCAACGACAUUAAGUUCGUCCUCUUCCAAGAGAAGGGGUCUAUGCCGUUGAUAUAAAUAGUGCCCAUGGAUC”, the binding signal amounted to 5.35 enrichment factor.

On to “GGGGCCACCAACGACAUUCCGCUCAUGAUCUGUUAUCAUGAGUGCGUAGUACCGUUGAUAUAAAUAGUGCCCAUGGAUC”, for which the binding signal came out at 1.08 enrichment factor.

With “GGGGCCACCAACGACAUUACCAUGUAGGCGUAAUUUCACGCUGACCAAGUGUUGUUGAUAUAAAUAGUGCCCAUGGAUC”, the binding signal was determined as 1.19 enrichment factor.

As for “GGGGCCACCAACGACAUUACGUAGGUAGCAUUUAUAUGCUUGACCGAUCAAUCGUUGAUAUAAAUAGUGCCCAUGGAUC”, the binding signal worked out at 1.07 enrichment factor.

“GGGGCCACCAACGACAUUCGGGACUACGUAGGCGGAUUCGCCGAUUACCCGUUGUUGAUAUAAAUAGUGCCCAUGGAUC”: the binding signal worked out at 0.7 enrichment factor.

Regarding “GGGGCCACCAACGACAUUGAACGUAAGGAGAGUGCGCUUACCGCACAAUGUUUGUUGAUAUAAAUAGUGCCCAUGGAUC”, the binding signal stood at 0.43 enrichment factor.

On to “GGGGCCACCAACGACAUUUGCGUAAGCAACCUUGGUGUUAUAUUCACCAGAUCGUUGAUAUAAAUAGUGCCCAUGGAUC”, for which the binding signal amounted to 0.63 enrichment factor.

With “GGGGCCACCAACGACAUUAAGUUCGUCCCCGUAAGCUCUUACGGGGUCUAUGCGUUGAUAUAAAUAGUGCCCAUGGAUC”, the binding signal is 5.92 enrichment factor.

For the sequence “GGGGCCACCAACGACAUUUUGAUCAACACAACGUAGGUCUAUGCGACCGAUAGUUGAUAUAAAUAGUGCCCAUGGAUC”, the binding signal was 2.02 enrichment factor.

For the sequence “GGGGCCACCAACGACAUUGACCCGGUCACUUAUGUGGCCGAUAUCGUAGAUGCGUUGAUAUAAAUAGUGCCCAUGGAUC”, the binding signal came to 0.2 enrichment factor.

On to “GGGGCCACCAACGACAUUGAGUCUAGACAAAAUUGUCUUAAGUUCGUCUUAAUGUUGAUAUAAAUAGUGCCCAUGGAUC”, for which the binding signal turned out to be 7.89 enrichment factor.

In the case of “GGGGCCACCAACGACAUUAUGCCGUAGGCGCUAGAUGUGCCGAUCAUAAUGCAGUUGAUAUAAAUAGUGCCCAUGGAUC”, the binding signal was found to be 0.5 enrichment factor.

For “GGGGCCACCAACGACAUUGACCCAUCUCGCGUUUCCGGGAUGACUAGUAGAAUGUUGAUAUAAAUAGUGCCCAUGGAUC”, the binding signal was determined as 0.56 enrichment factor.
